Screening results deposited in PubChem BioAssay by Broad Institute.
A selection: hits, their analogues and other compounds. The true share with any hit is near 4.1%.
NSD2 HMT inh: inhibitors of human histone methyltransferase NSD2. O96028. inhibition, % at 12.5 µM. hit rate 0.54% among 310,000. NSD2 peptide methylation, AlphaScreen, 120 min. AID 743445; in the data active = inhibition above about 50%
Target sequence (O96028 whole entry, looked up): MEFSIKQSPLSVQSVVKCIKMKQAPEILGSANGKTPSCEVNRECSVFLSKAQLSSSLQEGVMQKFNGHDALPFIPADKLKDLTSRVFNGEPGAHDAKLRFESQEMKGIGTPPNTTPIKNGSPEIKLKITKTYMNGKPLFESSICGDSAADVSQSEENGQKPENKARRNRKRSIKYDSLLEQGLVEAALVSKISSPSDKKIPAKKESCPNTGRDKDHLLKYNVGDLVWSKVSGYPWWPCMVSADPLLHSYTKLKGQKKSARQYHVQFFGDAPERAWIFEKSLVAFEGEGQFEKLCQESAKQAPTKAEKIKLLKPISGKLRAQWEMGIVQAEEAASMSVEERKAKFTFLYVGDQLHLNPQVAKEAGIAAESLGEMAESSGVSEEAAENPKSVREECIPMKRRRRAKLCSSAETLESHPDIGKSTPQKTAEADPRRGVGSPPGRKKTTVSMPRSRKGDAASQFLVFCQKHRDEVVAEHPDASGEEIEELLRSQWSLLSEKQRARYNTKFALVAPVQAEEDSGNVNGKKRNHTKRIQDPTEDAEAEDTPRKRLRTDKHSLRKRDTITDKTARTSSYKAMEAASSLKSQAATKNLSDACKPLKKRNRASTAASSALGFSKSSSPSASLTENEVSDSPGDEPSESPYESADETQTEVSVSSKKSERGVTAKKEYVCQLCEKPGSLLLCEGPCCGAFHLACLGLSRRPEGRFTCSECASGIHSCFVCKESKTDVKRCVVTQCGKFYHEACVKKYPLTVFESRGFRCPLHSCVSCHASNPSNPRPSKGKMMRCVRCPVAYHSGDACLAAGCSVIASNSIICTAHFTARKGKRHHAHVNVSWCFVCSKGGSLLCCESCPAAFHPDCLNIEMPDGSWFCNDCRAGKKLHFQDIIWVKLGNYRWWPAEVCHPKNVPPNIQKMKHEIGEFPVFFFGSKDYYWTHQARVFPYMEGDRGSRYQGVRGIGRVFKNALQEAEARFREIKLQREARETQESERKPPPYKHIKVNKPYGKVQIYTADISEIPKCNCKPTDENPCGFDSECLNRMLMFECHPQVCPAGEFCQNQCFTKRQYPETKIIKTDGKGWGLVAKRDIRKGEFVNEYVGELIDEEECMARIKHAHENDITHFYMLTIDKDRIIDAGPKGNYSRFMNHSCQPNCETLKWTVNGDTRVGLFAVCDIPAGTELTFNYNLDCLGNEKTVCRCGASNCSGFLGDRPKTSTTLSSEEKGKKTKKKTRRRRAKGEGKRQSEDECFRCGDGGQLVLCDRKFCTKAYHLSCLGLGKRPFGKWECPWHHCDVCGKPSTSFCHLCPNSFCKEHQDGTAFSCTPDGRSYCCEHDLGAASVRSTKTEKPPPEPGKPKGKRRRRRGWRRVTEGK
Env fusion inh: blocks HIV Env-driven cell-cell fusion; AID 651610; hit rate 1.1% among 360,000; HeLa-JRFL Env/CEM21 cell fusion, luciferase; inhibition, % at 12.3 µM;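 active = mean replicate inhibition score of at least 50 and every replicate individually at or above 50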;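 also: 0% = plate neutral controls and 100% = maraviroc near 300 nM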
CASP6 VEID inh: blocks human caspase-6 cleavage activity; AID 686996; P55212; hit rate 0.53% among 350,000; purified caspase-6, Z-VEID-R110 cleavage fluorescence; inhibition, % at 12.5 µM;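 active = mean inhibition across replicates at least about 35%, with every replicate also reaching that limit, limit read from the data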;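 also: 0% = median of neutral control wells and 100% = no fluorescence left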
ALR H2O2 inh: human ALR oxidase inhibition via reduced H2O2; hit rate 3.8% among 290,000; inhibition, % (no concentration beside the values); purified ALR, DTT oxidation, H2O2 HRP-luminol luminescence; AID 485317;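 active = mean replicate inhibition above about 79%, with every replicate also reaching it, limit read from the data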
CFTR F508del cor: CFTR F508del correction in bronchial cells; activity (quench increase), % at 7.58 µM; CFBE cells, YFP halide quenching; stimulated with forskolin plus potentiator P3; % fluorescence drop versus neutral controls; hit rate 0.36% among 350,000; AID 720511;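 active = mean added fluorescence quench of at least 8% versus neutral control, with both replicates also reaching 8%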;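 also: cells transiently co-express mutant CFTR-F508del with the halide-sensitive YFP; corrector assay measuring rescue of mutant channel to the surface after 24 h compound exposure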
PglD inh: inhibitors of Campylobacter jejuni PglD acetyltransferase; purified PglD enzyme, DTNB colorimetric CoA detection; hit rate 0.098% among 360,000; inhibition, % at 12.5 µM; in the data active = inhibition above about 16%, passing the limit was not always enough
* = called active by the depositor; ? = inconclusive; nt = no result shown; [ ] = dose if it differs, or a comment.

SMILES	NSD2 HMT inh	Env fusion inh	CASP6 VEID inh	ALR H2O2 inh	CFTR F508del cor	PglD inh
Oc1ccc(N=Nc2ccccc2C(F)(F)F)c2cccnc12	0	-10	0	-5	1	-8
CCOC(=O)c1ccc(NC(=O)C2CCCN(S(=O)(=O)c3cnc[nH]3)C2)cc1 (stereo not given)	nt	-2	2	95*	1	-2
COCC(=O)Nc1ccc2c(c1)OC[C@H](C)N(C(=O)Cc1ccccn1)C[C@H](C)[C@H](OC)CN(C)C2=O	nt	nt	0	nt	1	-1
Cc1ccc2[nH]c3c(N4CCCCCC4)ncnc3c2c1	-2	nt	nt	nt	nt	nt
C=CC[C@@H](CC(=O)N(CCO)Cc1ccccc1)C(=O)N[C@H](COC(=O)[C@H](CC=C)CC(=O)OC(C)(C)C)Cc1c[nH]c2ccccc12	nt	-176	0	nt	8.5*	0
O=C(CCCSc1nnc(SCCCC(=O)c2ccc(F)cc2)s1)c1ccc(F)cc1	-3	60*	nt	-3	nt	0
CC(C)c1nc(SCC(=O)c2ccc(F)cc2)c2ccccc2n1	7	2	2	99*	4	nt
COc1ccccc1-c1ccc2c(c1)C(C)(Cc1ccc(F)c(Cl)c1)C(=O)N2 (stereo not given)	0	96*	0	nt	0	2
COc1cccc(Nc2nc(-c3sc(NC(=O)c4ccccc4)nc3C)cs2)c1	nt	2	0	45	9.1*	-3
CO[C@H]1CN(C)C(=O)c2ccc(NC(=O)Nc3cccc(F)c3)cc2OC[C@H](C)N(C(=O)C2CC2)C[C@@H]1C	nt	nt	0	nt	-1	nt
COc1ccc2cc3c(N)nn(C(=O)Cc4c[nH]c5ccccc45)c3nc2c1	-1	90*	12	7	-6	nt
O=C(NC(Nc1nc2ccc([N+](=O)[O-])cc2s1)(C(F)(F)F)C(F)(F)F)c1ccccc1Cl	7	25	4	-2	nt	nt
CCC(C)Nc1ccc(NC(C)CC)cc1 (stereo not given)	nt	nt	nt	99*	nt	-3
CO[C@@H]1CN(C)C(=O)c2ccc(NS(=O)(=O)c3ccccc3)cc2OC[C@@H](C)N(C)C[C@@H]1C	nt	nt	nt	nt	0	1
Cc1ccc(C)c(NC(=O)NNS(=O)(=O)c2ccc(C)c(C)c2)c1	9	22	0	85*	1	5
O=C(NNc1nc2c(F)cc(F)cc2s1)C1=COCCO1	-1	3	0	98*	1	nt
c1ccc(-c2cc3c(N4CCOCC4)ncnc3s2)cc1	-1	nt	nt	97*	nt	nt
O=C(NC1CCN(Cc2ccccc2)C1)c1cccc(S(=O)(=O)N2CCOCC2)c1 (stereo not given)	-2	-13	-1	nt	1	nt
c1c2c(cc3sc(N4CCOCC4)nc13)OCO2	11	-147	nt	97*	nt	-2
COCC#Cc1ccc2c(c1)O[C@@H](CN(C)S(=O)(=O)c1ccc(C)cc1)[C@@H](C)CN([C@H](C)CO)S2(=O)=O	nt	-2[16.7 µM]	0	nt	0	3
CC1(C)C2CCC1(C)C(OC(=O)c1ccccc1C(=O)O)C2 (stereo not given)	0	1	-1	-2	1	3
O=C(C[C@H]1CC[C@@H]2[C@H](COC[C@H](O)CN2Cc2nccs2)O1)NCc1ccc(Oc2ccccc2)cc1	nt	nt	1	nt	1	4
O=C(Cc1ccncc1)N[C@H]1CC[C@@H](CCn2cc(-c3ccccc3F)nn2)O[C@@H]1CO	nt	72*[16.7 µM]	2	nt	0	3
c1ccc(SCc2cn3cccnc3n2)nc1	nt	-14	-4	-1	2	nt
Cc1ccc(S(=O)(=O)N(C)Cc2ccc(C(=O)N/N=C/c3ccc(OC(F)F)cc3OC(F)F)cc2)cc1	-2	66*	-4	1	nt	-3
SMILES	NSD2 HMT inh	Env fusion inh	CASP6 VEID inh	ALR H2O2 inh	CFTR F508del cor	PglD inh
CC(C(=O)c1ccc(-c2ccccc2)cc1)[n+]1ccccc1 (stereo not given)	3	46*	nt	-7	nt	-8
NC(=O)NC1CCCc2c1[nH]c1ccc(Cl)cc21 (stereo not given)	nt	28	0	98*	0	2
C=CCNC(=S)N1CCC(C(=O)c2ccc(C)cc2)CC1	2	12	-4	nt	2	-5
CC(C)c1ccc(NC2CCCN(C(=O)CCN3CCCCC3=O)C2)cc1 (stereo not given)	-1	nt	-5	97*	1	-1
O=C(C[C@H]1C[C@@H]2c3cc(NC(=O)C4CCC4)ccc3O[C@@H]2[C@H](CO)O1)NCC1CC1	nt	5[16.7 µM]	1	nt	-1	-1
CC(C)c1ccc(NC2CCCN(C(=O)c3cccs3)C2)cc1 (stereo not given)	13	-4	1	99*	-3	2
COc1ccc(Nc2cccc3ccccc23)cc1	nt	5	nt	?	2	-1
COc1cc(OC)cc(-c2nnc(SCc3cccnc3)o2)c1	-1	nt	2	-4	-1	2
COc1ccc(-c2ccc(C3[C@H]4CNC[C@@H]3N4S(=O)(=O)c3cccc(OC)c3)cc2)cc1 (stereo not given in full)	nt	nt	0	nt	1	nt
Cc1ccc(NCc2ccccc2O)cc1C	7	-17	2	91*	2	-3
COc1ccc(-c2[nH]c(-c3ccc(Cl)cc3)nc2SCC(=O)Nc2nccs2)cc1	nt	-3	0	94*	-1	-1
COCC#Cc1ccc2c(c1)O[C@H](CN(C)Cc1ccccn1)[C@@H](C)CN([C@H](C)CO)S2(=O)=O	nt	nt	3	nt	-1	-4
C[C@H](CO)N1C[C@H](C)[C@@H](CN(C)S(=O)(=O)c2ccccc2)OCCCC[C@H](C)Oc2ccc(NS(=O)(=O)c3ccc(F)cc3)cc2C1=O	nt	-78[16.7 µM]	-1	nt	2	5
c1ccc2c(SCc3cn4ccccc4n3)nncc2c1	1	-29	-1	99*	0	nt
Cc1ccc(CSC2=NCCN2C(=O)c2ccc([N+](=O)[O-])cc2)cc1	-1	-5	-4	-10	-2	nt
COCCN(C(=O)COC(=O)c1ccc(C=O)cc1)c1c(N)n(Cc2ccccc2)c(=O)[nH]c1=O	12	58*	4	4	-2	1
N#Cc1ccc(-c2ccc3c(c2)[C@H]2[C@H](CCN2C(=O)CN2CCOCC2)[C@@H](CO)N3)cc1	nt	nt	4	nt	2	-1
CCOC(=O)Nc1ccc2c(c1)N(C(=O)CCN(C)C)c1ccccc1CC2	-2	16	5	nt	-3	-6
N#C/C(=C/c1ccco1)C(N)=S	-14	-9	46*	4	1	nt
O=C(Cn1cccc1C(=O)c1ccccc1)NCc1ccc(Cl)cc1	-2	-12	0	97*	-1	nt
O=C(CNc1ccc(Br)cc1)Nc1cccc(S(=O)(=O)N2CCCC2)c1	-4	10	1	4	3	-3
O=C(Nc1ccccc1)N1CCCCN2[C@H](CO)[C@H](c3ccc(Br)cc3)[C@@H]2C1	nt	nt	1	nt	-5	-2
O=C1c2ccccc2NC(c2ccc(O)c(O)c2)N1c1ccccc1Cl (stereo not given)	1	-15	2	100*	0	-10
COc1ccc(C(=O)N/C(=C\c2ccccc2)C(=O)N2CCOCC2)cc1	0	-11	8	-9	5	-94
Cn1c(N)c(C#N)c2c(c1=S)COC(C)(C)C2	-4	nt	nt	40	nt	5
COc1cccc(N2[C@@H](CC(=O)O)c3ccc(/C=C/C(=O)O)cc3S2(=O)=O)c1	nt	5	62*	nt	0	-3
COc1ccc(Cl)cc1NC(=O)CN(C)CC(=O)Nc1ccccc1-c1ccccc1	4	63*	-2	nt	2	-2
